Screening results: PubChem, several laboratories
In the library only some 5.3% were active in any assay of this set; here they are far more common.
Measles CPE = compounds protecting cells from measles virus cytopathic effect, primary screen, measles RdRp inhibitor project, single point, MLSMR library, absorbance | Measles virus-infected cells, CPE protection | protection (pct of control), % at 4 µM | hit rate 1.5% among 140,000 | AID 841, 2007; in the data active = protection mostly above about 24%, no sharp cut-off; inactive = mostly below about 26%
MT1-MMP txn act = MT1-MMP promoter reporter activation – cell-based, luciferase luminescence, primary screen. HT1080 MT1-MMP promoter luciferase reporter, overnight; stronger effect = higher value. activation factor at 10 µM. hit rate 0.16% among 86,000. AID 750, 2007;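 active = activation factor of at least 2 for MT1-MMP transcription at 10 µM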
PostGolgi ctrl = growth inhibition of yeast control strain, primary screen, counter-screen for post-Golgi transport modulator project; hit rate 5% among 98,000; AID 738, 2007; efflux-deficient yeast background strain, growth absorbance A615, 16 h; inhibition, % at 10 µM
PostGolgi yeast = phenotypic screen on post-Golgi transport, primary screen. AID 739, 2007. inhibition, % at 10 µM. post-Golgi transport phenotypic cell assay. hit rate 0.9% among 98,000;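 also: yeast cells grown in 1536-well plates; yeast grown about 18 h at 30C before absorbance read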
Numbers stand for hits; – = inactive; · = no result given. Rule as the data show it, unless noted: active = inhibition above about 30%; inactive = the rest.

SMILES	Measles CPE	MT1-MMP txn act	PostGolgi ctrl	PostGolgi yeast
CS(=O)(=O)NCc1nnc2n1-c1ccc(Cl)cc1C(c1ccccc1)=NC2	27.8	·	·	·
Cc1sc2c(c1C)C(c1ccc(C(C)(C)C)cc1)=NCC(=O)N2CC(=O)Nc1nccs1	54.0	·	–	–
O=C(Oc1c(Cl)cc(Cl)c2ccccc12)N1CCCCC1	–	–	37.1	–
COCCCn1c(-c2ccc(OC)cc2)cc(C(=O)NC2CCCCCCC2)c1C	–	·	·	·
CN(C)CCN=Cc1c(O)n(CCC2=CCCCC2)c(=O)[nH]c1=O	33.0	–	–	–
CCC(C(=O)N1CCC2(CC1)OCCO2)c1ccccc1 (stereo not given)	–	–	–	–
CC(C(=O)N1CCC2(CC1)OCCO2)C1Sc2ccccc2NC1=O (stereo not given)	–	–	–	–
COc1ccccc1OCCCn1cc(C(=O)c2ccco2)c2ccccc21	–	–	48.9	–
CCS(=O)(=O)NCc1nnc2n1-c1ccc(Cl)cc1C(c1ccccc1)=NC2	–	·	·	·
CC1N(P(=O)(c2ccccc2)c2ccccc2)CC(O)(c2ccccc2)CC12CC2 (stereo not given)	·	–	·	·
Cc1ccc2c(c1)CC1(CN2C)C(=O)NC(=O)N(CCC2=CCCCC2)C1=O (stereo not given)	–	–	40.5	–
CCCC[C@@H]1C[C@H]1[C@@H](NP(=O)(c1ccccc1)c1ccccc1)c1ccc(Cl)cc1	·	–	·	·
O=C(c1ccccc1)C(CN1CCCC1)c1ccccc1 (stereo not given)	22.1	·	·	·
CCCCN1C(=O)NC(=O)/C(=C/c2cnc(SC)nc2)C1=O	51.0	·	–	–
CN1CC=C2C(C#N)=C(N)C(C#N)(C#N)C(c3ccncc3)C2C1 (stereo not given)	44.8	–	–	–
CCCCn1c(O)c(C(CC)=NCc2ccc3c(c2)OCO3)c(=O)[nH]c1=O	–	–	54.6	–
O=C1C2CCN(CC2)C1Cc1ccc(OCCOc2ccccc2)cc1 (stereo not given)	–	–	42.6	–
C=CCn1c(O)c(C(CC)=NCCCO)c(=O)[nH]c1=O	–	–	–	–
Nc1c(C(=O)OCC2CCCO2)c2nc3ccccc3nc2n1Cc1cccs1 (stereo not given)	–	–	–	–
COc1cccc(CCNCc2ccc(SC)cc2)c1	–	·	·	·
CCN(c1ccc(C(O)(C(=O)OC)C(F)(F)F)cc1)S(=O)(=O)c1ccc(C)cc1 (stereo not given)	–	–	35.4	–
C=CCn1c(O)c(C(CC)=Nc2ccccc2NC(C)=O)c(=O)[nH]c1=O	–	–	–	–
CCC(CC)NC1CCCCC1OC (stereo not given)	26.4	·	·	·
O=C1C(=O)c2ccccc2-c2ccccc21	–	·	37.9	–
CCCCCCCSc1cc(OC)c(CCN(C)C)cc1OC	–	·	84.1	–
SMILES	Measles CPE	MT1-MMP txn act	PostGolgi ctrl	PostGolgi yeast
C=CCn1c(O)c(C(CC)=NCc2cc(OC)cc(OC)c2)c(=O)[nH]c1=O	–	–	34.2	–
CCN(CC)c1ccc(CN2CC=C(c3ccc(F)cc3)CC2)cc1	–	–	–	60.4
CSc1ncc(/C=C2/C(=O)NC(=O)N(C)C2=O)cn1	–	·	–	–
O=P(O)(O)Cc1c(Cl)cccc1Cl	–	·	·	·
Nc1c(C(=O)NC2CCCC2)c2nc3ccccc3nc2n1CC1CCCO1 (stereo not given)	–	–	62.2	–
C=CCn1c(O)c(C(CC)=NCCC2=CCCCC2)c(=O)[nH]c1=O	–	–	38.2	–
CCOC(=O)C(O)(c1ccc(N(CC)S(=O)(=O)c2ccc(C)cc2)cc1)C(F)(F)F (stereo not given)	–	–	–	–
CCN1CC=C(c2c[nH]c3ccccc23)CC1	–	–	–	–
